Columns and labels:
Details in all cases: concentration: 1 μM, replicates: in singlicate; n = 1
BTK = test system: BTK
BUB1 = test system: BUB1
CAMK1B = test system: CAMK1B
CAMK1D = test system: CAMK1D
CAMK1G = test system: CAMK1G
CAMK1 = test system: CAMK1
CAMK2A = test system: CAMK2A
CAMK2B = test system: CAMK2B
CAMK2D = test system: CAMK2D
CAMK2G = test system: CAMK2G
CAMK4 = test system: CAMK4
CAMKK1 = test system: CAMKK1
CAMKK2 = test system: CAMKK2
CASK = test system: CASK
CDC2L1 = test system: T1, CDC2L1
T1 construct: gene CDK11B

CDC2L2 = test system: CDC2L2
CDC2L5 = test system: T2, CDC2L5
T2 construct: gene CDK13

CDK11 = test system: T3, CDK11
T3 construct: gene CDK19

CDK2 = test system: CDK2
CDK3 = test system: CDK3
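Note: KINOMEscan kinase panel screen.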

| Compound | %Inh (BTK) [%] | %Inh (BUB1) [%] | %Inh (CAMK1B) [%] | %Inh (CAMK1D) [%] | %Inh (CAMK1G) [%] | %Inh (CAMK1) [%] | %Inh (CAMK2A) [%] | %Inh (CAMK2B) [%] | %Inh (CAMK2D) [%] | %Inh (CAMK2G) [%] | %Inh (CAMK4) [%] | %Inh (CAMKK1) [%] | %Inh (CAMKK2) [%] | %Inh (CASK) [%] | %Inh (CDC2L1) [%] | %Inh (CDC2L2) [%] | %Inh (CDC2L5) [%] | %Inh (CDK11) [%] | %Inh (CDK2) [%] | %Inh (CDK3) [%] |
| --- | --- | --- | --- | --- | --- | --- | --- | --- | --- | --- | --- | --- | --- | --- | --- | --- | --- | --- | --- | --- |
| COC(=O)C(Cc1ccccc1)NC(=O)NC1CCN(c2ccnc(Nc3ccc(F)cc3)n2)C1 (centres unmarked) [GSK1379714] | 30 | 32 | 34 | 4 | 9 | 2 | 0 | 0 | 8 | 24 | 9 | 19 | 9 | 4 | 0 | 18 | 0 | 48 | 0 | 6 |
| O=C(Nc1n[nH]c2nc(-c3cccs3)c(Br)cc12)C1CC1 [SB-735297] | 0 | 0 | 0 | 0 | 0 | 0 | 100 | 100 | 10 | 11 | 0 | 0 | 0 | 13 | 1 | 12 | 24 | 0 | 77 | 26 |
| Cc1ccc(NC(=O)Nc2ccccc2)cc1-c1ccc(C(=O)Nc2ccncc2)cc1 [GSK1398471] | 0 | 0 | 13 | 20 | 0 | 15 | 0 | 0 | 0 | 9 | 0 | 0 | 19 | 0 | 0 | 13 | 0 | 11 | 1 | 0 |
| CNCc1ccc2nc(NC(=O)c3ccc(C(C)(C)C)cc3)cn2c1 | 32 | 26 | 33 | 1 | 0 | 1 | 4 | 2 | 1 | 12 | 6 | 0 | 12 | 18 | 16 | 4 | 33 | 4 | 0 | 7 |
| COc1cccc(CNC(=O)NC2CCN(c3ccnc(Nc4ccc(F)cc4)n3)C2)c1 (centres unmarked) [GSK1379723] | 0 | 27 | 23 | 14 | 0 | 14 | 0 | 0 | 0 | 82 | 0 | 79 | 78 | 27 | 0 | 0 | 0 | 0 | 0 | 6 |
| Cc1ccc(-c2nc(Nc3ccncc3)c3ccccc3n2)s1 [GSK189015] | 0 | 34 | 27 | 12 | 2 | 15 | 0 | 0 | 12 | 24 | 26 | 0 | 7 | 0 | 0 | 17 | 0 | 9 | 24 | 0 |
| CNC(=O)c1ccc(C)c(-n2c(C)cc(OCc3ccc(F)cc3F)c(Br)c2=O)c1 | 0 | 0 | 0 | 0 | 0 | 0 | 0 | 0 | 0 | 0 | 0 | 0 | 1 | 0 | 0 | 0 | 0 | 57 | 0 | 15 |
| Cc1ccc(NC(=O)Nc2ccc(Cl)cc2)cc1-c1ccc(C(=O)Nc2ccncc2)cc1 [GSK1398472] | 0 | 43 | 34 | 13 | 0 | 10 | 0 | 0 | 0 | 13 | 0 | 0 | 0 | 21 | 0 | 13 | 0 | 8 | 0 | 8 |
| COC(=O)C(NC(=O)NC1CCN(c2ccnc(Nc3ccc(F)cc3)n2)C1)c1ccccc1 (centres unmarked) [GSK1379712] | 18 | 37 | 35 | 5 | 0 | 9 | 0 | 0 | 11 | 19 | 0 | 25 | 23 | 2 | 0 | 17 | 0 | 54 | 81 | 19 |
| Cn1cncc1C(=O)NC1CCN(c2ccnc(Nc3ccc(F)cc3)n2)C1 (centres unmarked) [GSK1379717] | 0 | 32 | 0 | 22 | 12 | 16 | 0 | 0 | 24 | 32 | 0 | 30 | 32 | 14 | 0 | 6 | 0 | 3 | 0 | 0 |
| O=C1NC(=O)C(c2ccc(Cl)cc2)=C1Nc1cccc(Cl)c1 [SB-317651] | 0 | 0 | 3 | 4 | 0 | 0 | 0 | 0 | 0 | 0 | 29 | 7 | 5 | 27 | 0 | 4 | 0 | 6 | 0 | 8 |
| COc1cc2ncnc(Nc3cccc(Br)c3)c2cc1OC.Cl [GI230329] | 30 | 96.5 | 0 | 18 | 0 | 23 | 0 | 0 | 0 | 32 | 0 | 20 | 16 | 18 | 0 | 14 | 0 | 0 | 0 | 6 |
| Cl.Cl.Cl.N#Cc1ccc(CCNc2nccc(-c3cccc(CN4CCNCC4)c3)n2)cc1 [GSK2137462] | 0 | 0 | 0 | 29 | 24 | 31 | 11 | 3 | 28 | 27 | 1 | 35 | 22 | 0 | 0 | 6 | 0 | 0 | 0 | 0 |
| CSc1ccc(-c2nc3n(c2-c2ccncc2)CCC3)cc1 [SKF-105561] | 0 | 90 | 0 | 15 | 0 | 0 | 0 | 0 | 0 | 0 | 30 | 0 | 0 | 3 | 15 | 24 | 30 | 0 | 0 | 0 |
| CCn1c(-c2ccccc2)nc2cnccc21 [SB-733416] | 0 | 2 | 44 | 8 | 0 | 0 | 0 | 0 | 0 | 0 | 13 | 0 | 0 | 18 | 0 | 0 | 98.3 | 0 | 12 | 19 |
| Fc1ccc(-c2nn3cccc(F)c3c2-c2ccncc2)cc1 [GW475620] | 0 | 53 | 39 | 10 | 40 | 6 | 0 | 0 | 6 | 14 | 19 | 0 | 5 | 4 | 0 | 0 | 0 | 10 | 7 | 0 |
| CC[C@@H]1CO[C@H](C(=O)Nc2ccccc2)CN1c1cc(-c2ccc3c(N)n[nH]c3c2)nc(NC)n1 [GSK2376236] | 0 | 0 | 29 | 19 | 13 | 7 | 0 | 0 | 21 | 6 | 0 | 5 | 22 | 8 | 8 | 14 | 0 | 12 | 0 | 9 |
| CC(C)c1cc(-c2ccc3c(N)n[nH]c3c2)nc(N)n1 [GSK2250882] | 0 | 60 | 0 | 23 | 6 | 21 | 0 | 0 | 8 | 23 | 0 | 0 | 18 | 21 | 0 | 5 | 0 | 0 | 0 | 5 |
| COc1ccc(-c2coc3ccc(-c4nnc(C)o4)cc23)cc1 | 0 | 0 | 0 | 13 | 5 | 0 | 0 | 0 | 5 | 0 | 13 | 0 | 16 | 0 | 0 | 0 | 21 | 0 | 0 | 0 |

Source: publication PMC5540273 (PLoS ONE, 2017)
